A word on the AC50: it is the concentration at which the activity in the assay is half-maximal.

52 compounds from PubChem BioAssay (EPA / NIEHS) can be followed below.

The target in assay [1] is Estrogen receptor (Homo sapiens) (UniProt P03372). Nature of the assay: OT_ER_ERaERa_1440: Odyssey Thera (OT) 24-hour HEK293T Protein-Complementation Assay for Estrogen Receptor-alpha/-alpha Homodimer (AID 2283349).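 Note: hits raise fluorescence above DMSO for agonists and antagonists alike.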 Summed up:
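Protein-fragment complementation between two human ERα ligand-binding domains (aa 310-547) in stably transfected HEK293T cells was monitored after 24 h treatment, using fluorescence intensity relative to vehicle controls.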

For assay [2] the target is unchanged. The experiment in a line: OT_ER_ERaERa_0480: Odyssey Thera (OT) 8-hour HEK293T Protein-Complementation Assay for Estrogen Receptor-alpha/-alpha Homodimer (AID 2283351).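 Note: rise in fluorescence from reassembled reporter fragments on ERα LBD homodimer in nucleus or whole cell.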 An outline of the steps: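 The readout is complementation of fragments fused to the human ER alpha ligand-binding domain (aa 310-547), stably expressed in HEK293T cells. After 8 h of exposure, the increase in nuclear/cytoplasmic fluorescence was measured by laser scanning cytometry and fitted relative to DMSO.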

For assay [3] the target is unchanged. Nature of the assay: NVS_NR_hER: NovaScreen (NVS) Nuclear Receptor Binding Assay for human Estrogen Receptor (ER) (AID 2283348). An outline of the steps:
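Scintillation signal from bound radioligand was measured 18 hours after chemical addition to cell-free MCF7 protein extracts, with DMSO as baseline. Activity was scored as signal loss; compounds ran first at 25 uM in duplicate.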

Assay [4] has as its target Estrogen receptor (Homo sapiens) + Estrogen receptor beta (Homo sapiens) (UniProt P03372+Q92731). Nature of the assay: OT_ER_ERaERb_0480: Odyssey Thera (OT) 8-hour HEK293T Protein-Complementation Assay for Estrogen Receptor-alpha/-beta Heterodimer (AID 2283352). Summed up:
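Compound added to HEK293T cells carrying split-reporter-tagged ER-alpha and ER-beta LBDs, incubated 8 hours, then imaged by laser scanning cytometer. Signal rise in nucleus, or nucleus and cytoplasm, over vehicle was fitted in the positive direction.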

In assay [5] the target is chimpanzee Androgen Receptor (AR), AR (gene 747460) (UniProt O97775). Nature of the assay: NVS_NR_cAR: NovaScreen (NVS) Nuclear Receptor Binding Assay for chimpanzee Androgen Receptor (AR) (AID 2283346).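 Note: radioligand displacement from AR measured by scintillation counting in a cell-free assay; a loss of bound radioligand signal versus DMSO counts as binding.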 Summed up:
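Cell-free competition binding with insect-cell (Sf9/Sf21) extracted chimpanzee AR; scintillation signal from lysate at 72 h. Screened in duplicate at 25 uM, then concentration-response for actives; fitting relative to DMSO.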

Results filed as inconclusive are left out. Calls of active or inactive are those of the source. Rule for the calls: active = hit-call score of the fitted dose curve at least 0.9, where 1 is the maximum; inconclusive = response in the unintended direction; inactive = score below 0.9.

Chain of Estrogen receptor (Homo sapiens) (P03372 whole entry, looked up, the tested form may be a part): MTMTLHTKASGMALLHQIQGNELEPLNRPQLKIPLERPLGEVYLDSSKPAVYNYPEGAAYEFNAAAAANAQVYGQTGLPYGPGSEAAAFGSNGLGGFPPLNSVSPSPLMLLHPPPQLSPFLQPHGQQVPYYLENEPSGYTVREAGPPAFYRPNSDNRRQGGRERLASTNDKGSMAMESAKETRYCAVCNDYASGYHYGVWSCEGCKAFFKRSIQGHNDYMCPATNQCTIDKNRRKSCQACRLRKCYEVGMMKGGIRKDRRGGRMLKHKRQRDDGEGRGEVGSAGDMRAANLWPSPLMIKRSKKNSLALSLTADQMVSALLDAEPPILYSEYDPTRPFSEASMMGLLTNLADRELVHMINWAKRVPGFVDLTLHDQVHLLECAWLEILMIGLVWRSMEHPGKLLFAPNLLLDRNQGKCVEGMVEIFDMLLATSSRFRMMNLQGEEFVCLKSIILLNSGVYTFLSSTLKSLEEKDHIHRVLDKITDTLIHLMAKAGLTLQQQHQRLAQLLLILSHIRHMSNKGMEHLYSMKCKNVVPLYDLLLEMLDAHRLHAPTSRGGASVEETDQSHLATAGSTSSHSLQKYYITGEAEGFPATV
Chain of Estrogen receptor (Homo sapiens) + Estrogen receptor beta (Homo sapiens) (P03372 whole entry, looked up): as the sequence (P03372 whole entry, looked up, the tested form may be a part) above
Chain of Estrogen receptor (Homo sapiens) + Estrogen receptor beta (Homo sapiens) (Q92731 whole entry, looked up): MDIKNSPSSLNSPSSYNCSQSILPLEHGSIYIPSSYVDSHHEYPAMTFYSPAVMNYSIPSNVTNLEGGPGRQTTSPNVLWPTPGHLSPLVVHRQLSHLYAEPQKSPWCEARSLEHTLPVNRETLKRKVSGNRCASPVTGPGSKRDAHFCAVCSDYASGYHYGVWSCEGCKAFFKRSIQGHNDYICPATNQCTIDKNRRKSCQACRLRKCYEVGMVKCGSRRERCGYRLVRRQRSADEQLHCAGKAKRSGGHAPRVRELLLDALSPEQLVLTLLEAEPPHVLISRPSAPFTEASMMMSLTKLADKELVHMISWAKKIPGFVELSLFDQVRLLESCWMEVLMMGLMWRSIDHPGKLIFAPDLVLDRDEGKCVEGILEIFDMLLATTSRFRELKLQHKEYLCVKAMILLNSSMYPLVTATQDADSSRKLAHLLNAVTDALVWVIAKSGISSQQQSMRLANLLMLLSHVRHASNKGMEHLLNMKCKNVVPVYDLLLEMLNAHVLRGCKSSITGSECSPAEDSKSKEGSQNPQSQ
Chain of chimpanzee Androgen Receptor (AR), AR (gene 747460) (O97775 whole entry, looked up): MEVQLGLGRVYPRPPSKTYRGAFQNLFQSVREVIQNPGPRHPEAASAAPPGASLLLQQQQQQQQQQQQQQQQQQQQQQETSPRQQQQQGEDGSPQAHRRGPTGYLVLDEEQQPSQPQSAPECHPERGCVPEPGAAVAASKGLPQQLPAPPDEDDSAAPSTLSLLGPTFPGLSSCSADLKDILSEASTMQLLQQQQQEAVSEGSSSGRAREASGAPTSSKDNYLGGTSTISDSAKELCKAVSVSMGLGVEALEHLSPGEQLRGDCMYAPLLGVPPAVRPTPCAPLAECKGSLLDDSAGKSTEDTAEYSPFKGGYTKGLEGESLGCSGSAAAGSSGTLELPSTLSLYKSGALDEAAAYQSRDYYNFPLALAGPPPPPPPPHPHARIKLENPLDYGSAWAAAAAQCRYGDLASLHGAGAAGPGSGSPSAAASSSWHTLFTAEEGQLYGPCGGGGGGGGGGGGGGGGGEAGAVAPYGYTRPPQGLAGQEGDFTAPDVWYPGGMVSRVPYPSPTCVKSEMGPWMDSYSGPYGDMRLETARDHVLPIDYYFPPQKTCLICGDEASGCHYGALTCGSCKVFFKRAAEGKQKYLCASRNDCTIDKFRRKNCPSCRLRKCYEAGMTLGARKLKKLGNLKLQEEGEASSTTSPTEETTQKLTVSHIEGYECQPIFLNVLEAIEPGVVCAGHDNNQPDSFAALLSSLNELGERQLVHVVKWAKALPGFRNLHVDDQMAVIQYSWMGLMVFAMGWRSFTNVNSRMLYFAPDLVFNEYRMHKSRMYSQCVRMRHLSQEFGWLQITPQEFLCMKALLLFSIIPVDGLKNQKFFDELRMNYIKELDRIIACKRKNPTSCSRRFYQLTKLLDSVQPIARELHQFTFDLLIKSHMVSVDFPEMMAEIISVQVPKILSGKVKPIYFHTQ

With `COc1ccc(C)cc1N`, the result in assay [1] and in assay [2] was inactive.
For the compound `CC(C)(C)c1cc(O)c(C(C)(C)C)cc1O`, the call in assay [3], in assay [1], in assay [2] and in assay [4] was inactive.
With `O=c1c(O)c(-c2ccc(O)c(O)c2)oc2cc(O)cc(O)c12`, the result in assay [3], in assay [1] and in assay [2] was inactive. Moreover, in assay [4], the concentration at half-maximal activity (AC50) was 13.4 µM (active).
Regarding `Oc1ccc2c(c1)OC[C@@H](N1CCC(O)(c3ccc(F)cc3)CC1)[C@H]2O`, the call in assay [3], in assay [1], in assay [2] and in assay [4] was inactive.
`COCCOC[C@H](CC1(C(=O)NC2CCC(C(=O)O)CC2)CCCC1)C(=O)Oc1ccc2c(c1)CCC2` (some centres undefined): the result in assay [1] and in assay [2] was inactive.
For `CCCCCCCCCCCCCCCC`, the compound was called inactive in assay [1] and in assay [2].
Turning to `CC1(C)CC(N=C=O)CC(C)(CN=C=O)C1` (centres undefined), the call in assay [1] and in assay [2] was inactive.
As for `Cc1ccc2ncccc2c1`, the result in assay [1] and in assay [2] was inactive.
For the compound `CC=Cc1ccc(O)c(OC)c1`, in assay [3], the compound was called inactive. The results for the half-maximal activity concentration (AC50) in assay [1] and in assay [2] were 73.5 µM (active) and 57.6 µM (active), respectively.
Consider `CC1(C)NC(=O)NC1=O`, for which the compound was called inactive in assay [1] and in assay [2].
Consider `CC1=C(/C=C/C(C)=C/C=C/C(C)=C/CO)C(C)(C)CCC1`, for which the compound was called inactive in assay [3], in assay [1], in assay [2] and in assay [4].
With `C=CCOC(=O)c1ccccc1C(=O)OCC=C`, the AC50 was 14.5 µM (active) in assay [5], 41.4 µM (active) in assay [3] and 63.1 µM (active) in assay [2]. Besides, in assay [1], the compound was classed as inactive.
With `CCOC(=O)CCC(=O)OCC`, the result in assay [3], in assay [1], in assay [2] and in assay [4] was inactive.
Turning to `CC(=O)OC/C=C(\C)CCC=C(C)C`, the outcome in assay [1] and in assay [2] was inactive.
On to `Clc1cc(Cl)c(Cl)cc1Cl`, for which the outcome in assay [1] and in assay [2] was inactive.
As for `CC(CO)OC(C)CO` (centres undefined) (tested in a mixture with another compound), the compound was classed as inactive in assay [1] and in assay [2].
Turning to `CCNc1cccc(C)c1`, the call in assay [5], in assay [1] and in assay [2] was inactive.
With `Cc1oc(-c2ccccc2)nc1CCOc1cccc2c1ccn2CCC(=O)O`, the call in assay [3], in assay [1], in assay [2] and in assay [4] was inactive.
`Cc1cc(NC(=O)C(=O)O)cc(C)c1Oc1ccc(O)c2c1CCC2`: the compound was classed as inactive in assay [5], in assay [1] and in assay [2].
Take `C=CCc1ccc(O)c(OC)c1`: in assay [5], the AC50 was 21 µM (active). Moreover, the compound was called inactive in assay [3], in assay [1] and in assay [2].
On to `NCCO`, for which the result in assay [1] and in assay [2] was inactive.
For `c1cc(-c2ccncc2)ccn1`, the result in assay [1] and in assay [2] was inactive.
As to `CCCCN(CCCC)CCCC`, the call in assay [5], in assay [1], in assay [2] and in assay [4] was inactive.
With `CCOC(=O)C(C)(C)Oc1ccc(Cl)cc1`, the call in assay [1], in assay [2] and in assay [4] was inactive.
`CCCCCCCCCCCCCO`: the call in assay [1], in assay [2] and in assay [4] was inactive.
Turning to `FC(F)(F)C(F)(F)C(F)(F)C(F)(F)C(F)(F)C(F)(F)CCI`, the call in assay [1] and in assay [2] was inactive.
`CCCCOC(=O)CCCCCCCCC(=O)OCCCC`: the call in assay [1], in assay [2] and in assay [4] was inactive.
As for `Cc1c(C(=O)O)c(O)cc2c1C(=O)c1c(O)c([C@@H]3O[C@H](CO)[C@@H](O)[C@H](O)[C@H]3O)c(O)c(O)c1C2=O`, the call in assay [1], in assay [2] and in assay [4] was inactive.
Consider `Nc1ccc(S(=O)(=O)c2ccc(N)cc2)cc1`, for which the result in assay [1] and in assay [2] was inactive.
`Cc1ccc(C)c(C)c1`: the outcome in assay [1], in assay [2] and in assay [4] was inactive.
With `NCC1(Cc2noc(=O)[nH]2)CCCCC1`, the compound was called inactive in assay [1], in assay [2] and in assay [4].
Regarding `Cc1nc(C)nc(N2C[C@@H](C)N(c3ccnc([C@@H](C)O)n3)[C@@H](C)C2)n1`, in assay [2], the call was inactive.
`Cc1cccc(C)c1O`: the compound was called inactive in assay [1], in assay [2] and in assay [4].
Consider `Cc1ccc(N(C)C)cc1`, for which the call in assay [1] and in assay [2] was inactive.
`O=C(O)CCCCC(=O)O`: the compound was classed as inactive in assay [1], in assay [2] and in assay [4].
For the compound `Cc1cccc([N+](=O)[O-])c1C`, the result in assay [1], in assay [2] and in assay [4] was inactive.
`Cc1ccccc1Cl`: the compound was classed as inactive in assay [1] and in assay [2].
For `COCCOCCOC`, the outcome in assay [1] and in assay [4] was inactive.
Turning to `CCCCCCCCCCO`, the outcome in assay [1], in assay [2] and in assay [4] was inactive.
Turning to `CNC(=O)[C@H]1O[C@@H](n2cnc3c(NCc4cc(Cl)ccc4OCc4cc(C)no4)ncnc32)[C@H](O)[C@@H]1N`, the AC50 in assay [1] was 11.9 µM (active). For the same compound, the compound was classed as inactive in assay [2] and in assay [4].
Consider `COc1cc(S(=O)(=O)O)c(C)cc1N=Nc1c(O)ccc2cc(S(=O)(=O)O)ccc12`, for which the result in assay [1] and in assay [2] was inactive.
In the case of `CCCCCCOCCO`, the compound was called inactive in assay [1], in assay [2] and in assay [4].
Take `C1CCC(SSC2CCCCC2)CC1`: the outcome in assay [1] and in assay [2] was inactive. In addition, the concentration at half-maximal activity (AC50) in assay [4] was 50 µM (active).
Consider `O=c1[nH]cc(F)c(=O)[nH]1`, for which the outcome in assay [1], in assay [2] and in assay [4] was inactive.
Take `CCCCCC(=O)O`: the compound was classed as inactive in assay [1], in assay [2] and in assay [4].
Turning to `CN1CCCC1=O`, the result in assay [1] and in assay [4] was inactive.
On to `CC(=O)Oc1ccccc1C(=O)O`, for which the outcome in assay [1], in assay [2] and in assay [4] was inactive.
Consider `CC(=O)OCCOCCOCCOC(C)=O`, for which the outcome in assay [1], in assay [2] and in assay [4] was inactive.
As for `NS(=O)(=O)c1cc2c(cc1Cl)NCNS2(=O)=O`, the outcome in assay [1], in assay [2] and in assay [4] was inactive.
Regarding `OC[C@@H](O)[C@@H](O)[C@H](O)[C@H](O)CO`, the compound was classed as inactive in assay [1] and in assay [2].
For `Nc1nc(N)c2nc(CNc3ccc(C(=O)N[C@@H](CCC(=O)O)C(=O)O)cc3)cnc2n1`, the compound was classed as inactive in assay [1], in assay [2] and in assay [4].
With `O=C(N[C@@H](Cc1ccccc1)[C@@H](O)C(=O)N1C[C@@H](O)[C@@H](O)C1)c1cc2cc(Cl)ccc2[nH]1`, the outcome in assay [1], in assay [2] and in assay [4] was inactive.
